Screening data: PubChem, National Center for Advancing Translational Sciences (NCATS)
Rows were chosen to be rich in hits. Some 2.9% of all compounds tested hit in one or more screens of this group.
Nrf2 inh: blocks Nrf2 signaling; A549 ARE-Fluc reporter, luciferase luminescence, 18-24 h; Potency, µM (top dose mostly 46 µM), for inactives: at the top dose activity change, negative = inhibition, hits mostly inhibitors; hit rate 2.1% among 360,000; further: on the % scale 0 is the no-effect control and ±100 the full control effect; nearly all actives have a fitted effect of over 60% in size
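Concentration-response testing used A549 ARE_Fluc cells at 5000 cells/well. Following an 18-24 h compound incubation, viability was read by fluorescence (Ex 405/Em 525) and luciferase output by luminescence.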
A549 viability: counter-screen for Nrf2 inhibitors: cytotoxicity in A549 cells; A549 ARE-Fluc cells, CellTiter-Fluor viability, 18-24 h; Potency, µM (highest dose often 46 µM), inactives show at the top dose activity change, negative = cytotoxicity, most hits filed as inhibitors; hit rate 0.16% among 390,000; further: on the % scale 0 is the no-effect control and ±100 the full control effect
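A549 ARE_Fluc cells in 5% FBS OPTI-MEM were exposed to compounds in concentration-response for 18-24 h at 37 deg C. Viability was read by CellTiter-Fluor fluorescence (Ex 405/Em 525) after 30 min, before the luciferase read.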
S2 tox: cell viability loss in ATXN counter-screen. Potency, µM (series often up to 56.7 µM), actives largely listed as cytotoxic. AID 651635. hit rate 0.49% among 400,000. S2 cells (HEK-293 line with an ATXN2-luciferase reporter) viability, CellTiter-Fluor protease fluorescence, 24 h; further: nearly all actives have a fitted effect of over 40% in size
Nrf2 activator: Nrf2 pathway activation | hit rate 0.31% among 410,000 | Potency, µM (doses to about 46.1 µM), inactives show top-dose activation, usual class: activators | AREc32 ARE-luciferase reporter (MCF7-derived line), luminescence, 24 h; further: % of control where 0% means no effect; nearly all actives have a fitted effect of over 65% in size
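Each well held 1000 AREc32 cells, which were incubated with compound for 24 hr at 37 deg C after overnight attachment, and ARE reporter activity was quantified by firefly luciferase luminescence.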
ATXN2 expr inh: reduces ATXN2 reporter expression in HEK-293 cells; HEK-293 ATXN2-luciferase reporter, luminescence, 24 h; Potency, µM (top dose mostly 57 µM), for inactives: at the highest dose activity change, negative = inhibition, actives largely listed as inhibitors; hit rate 0.72% among 360,000; further: on the % scale 0 is the no-effect control and ±100 the full control effect; nearly all actives have a fitted effect of over 55% in size
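ATXN2-luciferase reporter cells (luciferase flanked by upstream and downstream ATXN2 gene portions) were treated 24 h at 37 °C with compounds at up to 57 uM. SteadyGlo luminescence gave expression; GF-AFC fluorescence gave viability.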
Active calls of the source: *; [ ] = another dose, or the depositor's remark. The call rests on the fitted dose curve; in most records, active means well fitted curve in the direction sought with a large enough effect; inconclusive means small, poorly fitted or top-dose-only effect, or another doubt; inactive means no such curve, though single readings can be large; an effect the other way counts as inactive or inconclusive. Potency means the concentration at half of the fitted maximal effect.

How did Cc1cc(C)cc(NC(=O)CSc2nncn3c2cc2occc23)c1 do in these assays?
Nrf2 inh: -16.3%; A549 viability: 7.1%; Nrf2 activator: 6.2%

What do the screens show for `CCN(Cc1ccccc1)S(=O)(=O)c1cc(C(=O)NCC2CCCCC2)ccc1OC`?
Nrf2 inh: 11.6µM*; A549 viability: -21.5%; S2 tox: inactive; Nrf2 activator: 0.0%; ATXN2 expr inh: -23.6%

How did O=C(Cn1nnc(-c2ccccc2)n1)N/N=C/c1cc([N+](=O)[O-])ccc1O do in these assays?
Nrf2 inh: 8.8%; A549 viability: -10.6%; S2 tox: inconclusive; Nrf2 activator: 3.1%; ATXN2 expr inh: inconclusive

Results for CCCNS(=O)(=O)c1cccc(C(=O)NC2CCCc3ccccc32)c1 (configuration not stated) ?
Nrf2 inh: 16.4µM*; A549 viability: inconclusive; S2 tox: inactive; Nrf2 activator: 2.1%; ATXN2 expr inh: -9.2%

How did CCc1c2c(nc3ccc4c(c13)OCCO4)-c1nc3ccccc3c(=O)n1C2 do in these assays?
Nrf2 inh: 0.259µM*; A549 viability: 3.2%

How did CC(CCC(C)C(C)(C)C)[C@@H]1CC[C@H]2C3C[C@H](OS(O)(=S)=S)[C@H]4C[C@H](OS(O)(=S)=S)[C@@H](OS(O)(=S)=S)C[C@]4(C)[C@H]3CC[C@]12C (some centres not stated) (tested in a mixture with another compound) do in these assays?
Nrf2 inh: inconclusive; A549 viability: inconclusive; S2 tox: 17.8µM*; Nrf2 activator: 0.5%; ATXN2 expr inh: inconclusive

Results for COC(=O)Nc1ccc(S(=O)(=O)NC2CCS(=O)(=O)C2)cc1 (configuration not stated) ?
Nrf2 inh: -4.8%; A549 viability: 0.6%; S2 tox: inactive; Nrf2 activator: 0.1%; ATXN2 expr inh: -4.3%

What do the screens show for `C/C(N)=C(/C#N)C(=O)CSc1nn(-c2ccc(Cl)cc2)c(=S)s1`?
Nrf2 inh: -54.0%; A549 viability: -0.1%; S2 tox: inactive; Nrf2 activator: 6.7%; ATXN2 expr inh: 38.6%

What do the screens show for `COc1ccc(-c2cc(C(F)(F)F)nc(NCc3ccc(Cl)cc3)n2)cc1`?
Nrf2 inh: -7.3%[9.27 µM]; A549 viability: -10.0%; S2 tox: inactive; Nrf2 activator: 0.3%; ATXN2 expr inh: -17.5%

How did COc1cc(OC)c(NC(=O)c2c(N3CCCC3=O)c3cc(C)ccc3n2C)cc1Cl do in these assays?
Nrf2 inh: inconclusive; A549 viability: 8.3%; S2 tox: inconclusive; Nrf2 activator: 0.7%; ATXN2 expr inh: 0.6%

Results for COc1cccc(-n2ccnc2SCC(=O)Nc2c(C)cc(C)cc2C)c1 ?
A549 viability: 7.6%; Nrf2 activator: -4.3%

What do the screens show for `CC(=O)OCC(=O)[C@@]1(O)CC[C@H]2[C@@H]3CCC4=CC(=O)C=C[C@]4(C)[C@@H]3[C@@H](O)C[C@@]21C`?
ATXN2 expr inh: -3.1%

Results for CS(=O)(=O)Nc1ccc(C2=NN(C(=O)c3ccccc3)C(c3cccs3)C2)cc1 (configuration not stated) ?
Nrf2 inh: inconclusive; A549 viability: -10.7%; S2 tox: inactive; Nrf2 activator: 3.0%; ATXN2 expr inh: -13.2%

How did CCn1c(=O)c2cc(C(=O)NCCOC)sc2c2ccccc21 do in these assays?
Nrf2 inh: 20.6µM*; A549 viability: 4.0%; S2 tox: inactive; Nrf2 activator: -0.1%; ATXN2 expr inh: 6.3%

How did COc1ccc(C2C3=C(N=CN(CCN4CCOCC4)C3N)Oc3ccccc32)cc1OC (configuration not stated) do in these assays?
Nrf2 inh: 8.2%; A549 viability: -0.6%

What do the screens show for `O=C1N[C@@H](Cc2c[nH]c3ccccc23)COC(=O)[C@H](Cc2ccc(F)cc2)C/C=C\C[C@H]1CC(=O)N(CCO)Cc1ccccc1`?
Nrf2 inh: 25.9µM*; A549 viability: inconclusive; S2 tox: inconclusive; Nrf2 activator: -2.8%; ATXN2 expr inh: inconclusive

How did O=c1oc(CCCO)cc2ccc(C#Cc3ccsc3)cc12 do in these assays?
Nrf2 inh: 4.9%; A549 viability: -5.3%; S2 tox: inconclusive; Nrf2 activator: inconclusive; ATXN2 expr inh: 11.3%

Results for COc1ccc(C2C=C(c3ccccc3)Nc3nc(NC(=O)c4cccc([N+](=O)[O-])c4)nn32)cc1 (configuration not stated) ?
Nrf2 inh: 11.1%; A549 viability: -1.9%; S2 tox: inactive; Nrf2 activator: 4.4%; ATXN2 expr inh: 9.3%

What do the screens show for `O=[N+]([O-])c1ccc(O)c(/C=N\N=C2c3ccccc3-c3ccccc32)c1`?
Nrf2 inh: inconclusive; A549 viability: inconclusive; S2 tox: inconclusive; Nrf2 activator: 15.0%; ATXN2 expr inh: 22.4µM*

How did O=C(OCC1OC(n2cnc3c(N(C(=O)c4ccccc4)C(=O)c4ccccc4)ncnc32)C(O)C1F)c1ccccc1 (configuration not stated) do in these assays?
Nrf2 inh: 16.4µM*; A549 viability: inconclusive; S2 tox: inactive; Nrf2 activator: 6.6%; ATXN2 expr inh: 2.5%

How did Cc1cc(C)n(CC(O)Cn2c3ccc(Cl)cc3c3cc(Cl)ccc32)c(=O)n1 (configuration not stated) do in these assays?
Nrf2 inh: inconclusive; A549 viability: 1.9%; S2 tox: inconclusive; Nrf2 activator: 4.4%; ATXN2 expr inh: 31.6µM*

Results for CCCCc1ccc(S(=O)(=O)NC2CCS(=O)(=O)C2)cc1 (configuration not stated) ?
Nrf2 inh: 18.4µM*; A549 viability: -2.4%; S2 tox: inactive; Nrf2 activator: 2.5%

What do the screens show for `O=C(c1ccccc1)c1nn(-c2ccccc2)c(=O)cc1C(F)(F)F`?
A549 viability: 0.5%; S2 tox: inactive; Nrf2 activator: inconclusive; ATXN2 expr inh: inconclusive

What do the screens show for `CC(=O)c1cccc(NC(=O)CC2SC(N3CCCCC3)=NC2=O)c1` (configuration not stated)?
A549 viability: 0.6%; S2 tox: inconclusive; Nrf2 activator: -0.2%; ATXN2 expr inh: 9.4%

Results for Cc1ccc2cccc(NC(=O)c3ccc(-c4cccc(Cl)c4)o3)c2n1 ?
Nrf2 inh: 1.3%; A549 viability: 1.1%; S2 tox: inactive; Nrf2 activator: -0.8%; ATXN2 expr inh: 7.9%

How did O=C(Nc1nc2c(F)cccc2s1)c1ccco1 do in these assays?
Nrf2 inh: inconclusive; A549 viability: 1.0%; S2 tox: inactive; Nrf2 activator: 7.08µM*; ATXN2 expr inh: 69.7%

What do the screens show for `CCOC(=O)c1ccc(NC(=O)CSc2ccc(-c3sc(C)nc3C)nn2)cc1`?
A549 viability: -0.9%; S2 tox: inconclusive; Nrf2 activator: 6.5%; ATXN2 expr inh: 7.5%

Results for CCN(CC)S(=O)(=O)c1cc(NC(=O)C(C)N(C)CC(=O)Nc2c(C)cccc2C)ccc1C (configuration not stated) ?
Nrf2 inh: 16.4µM*; A549 viability: inconclusive; S2 tox: inactive; Nrf2 activator: 3.2%; ATXN2 expr inh: -19.1%

How did COc1ccccc1Nc1c2c(nc3ccc(NC(=O)c4ccc(OC)c(OC)c4)cc13)CCCC2 do in these assays?
Nrf2 inh: -10.7%[9.27 µM]; A549 viability: inconclusive; S2 tox: 25.1µM*; Nrf2 activator: -3.9%; ATXN2 expr inh: inconclusive

Results for O=C(Nc1cc(Cl)cc2c1[nH]c1cnccc12)c1cccnc1 ?
ATXN2 expr inh: 10.4%

Results for CC(=O)NC(CC(=O)OCC(=O)N1CCN(S(=O)(=O)c2ccc(C)cc2C)CC1)c1ccccc1 (configuration not stated) ?
Nrf2 inh: 20.6µM*; A549 viability: 4.1%; S2 tox: inactive; Nrf2 activator: 0.7%
